Structures are written as SMILES. Inconclusive results are not listed. A call without a number means that no potency is given here. Active and inactive are the calls of the source. Calls come from the whole dose curve; as a rule, active = well fitted inhibition curve with a large enough effect; inconclusive = small, poorly fitted or top-dose-only effect; inactive = flat fitted curve, though single readings scatter.
Potency is the fitted concentration of half-maximal effect.

The test system of the assay is TAB109. Put plainly: qHTS profiling for inhibitors of Plasmodium falciparum proliferation (AID 504749). Note: nearly all actives have a fitted effect of over 60% in size. To be noted: P. falciparum in erythrocytes, SYBR Green DNA, 72 h; series mostly up to 28.7 µM. In short, it runs like this:
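Infected RBCs, 0.3% parasitemia/2.5% Hct final; cpd 72 h, 37 C, 5% CO2; lysis buffer with saponin/triton/SYBR Green I, o/n RT dark; FI 485/535; norm. to artemisinin (0.29 uM) and DMSO.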
A general note: In qHTS, concentration-response curves come from the screen itself.
As to `Nc1nc2c(c(=O)[nH]1)N(C=O)[C@H](CNc1ccc(C(=O)N[C@@H](CCC(=O)O)C(=O)O)cc1)CN2`, the Potency entry is “inactive”.

For `CCCCCCCCCCCC(CC1OC(=O)C1CCCCCC)OC(=O)C(CC(C)C)NC=O` (configuration not stated), the Potency is 0.794 µM (active).

As for `COc1cccc2c1C(=O)c1c(O)c3c(c(O)c1C2=O)C[C@@](O)(C(=O)CO)C[C@@H]3O[C@H]1C[C@H](N)[C@H](OC2CCCCO2)[C@H](C)O1` (some centres not stated), the Potency is 2.51 µM (active).

Take `COc1ccc2c(c1OC)C(=O)OC2[C@H]1c2c(cc3c(c2OC)OCO3)CCN1C` (some centres not stated): the Potency result was “inactive”.

Take `OCC(O)C(O)C(O)CO` (configuration not stated): the Potency result was “inactive”. On to `CCC(C(=O)O)C1CCC(C)C(C(C)C(O)C(C)C(=O)C(CC)C2OC3(C=CC(O)[C@@]4(CC[C@](C)(C5CC[C@@](O)(CC)C(C)O5)O4)O3)C(C)CC2C)O1` (some centres not stated), for which the Potency was 1 µM (active). On to `COc1ccc([C@@H]2CNC(=O)C2)cc1OC1CCCC1`, for which the Potency result was “inactive”.
